Reference: PubChem BioAssay (EPA / NIEHS)
Results filed as inconclusive are left out. Activity calls are given as the source filed them. Rule for the calls, unless noted: active = hit-call score of the fitted dose curve at least 0.9, where 1 is the maximum; inactive = score below 0.9.

Assays:
[1] = TOX21_p53_BLA_p2_viability: Viability Assessment in the Tox21 HCT-116 p53 Agonism Beta-lactamase Assay, Phase 2 (AID 2283591; active = hit-call score of the fitted dose curve at least 0.9, where 1 is the maximum;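 note: compound exposure lasted 16 h at 37 °C; actives lower the ATP signal meaning cytotoxicity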)
Method in brief: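 Cytotoxicity readout: CellTiter-Glo ATP luminescence, 30 min at room temperature, after the beta-lactamase read. Cells were HCT116 exposed 16 h at 37C to compounds pin-transferred at 217-fold dilution from DMSO stocks.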

[2] = TOX21_p53_BLA_p3_viability: Viability Assessment in the Tox21 HCT-116 p53 Agonism Beta-lactamase Assay, Phase 3 (AID 2283593; active = hit-call score of the fitted dose curve at least 0.9, where 1 is the maximum;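 note: cells exposed to compound for 16 h before reading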)
Method in brief: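 Cellular ATP was quantified by CellTiter-Glo luminescence, read after 30 min at room temperature. Beforehand, HCT116 cells (4000/well) received compound 5 h post-seeding, 217-fold diluted from DMSO, then incubated 16 h at 37C.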

[3] = target: Cellular tumor antigen p53 (Homo sapiens) (UniProt P04637); experiment: TOX21_p53_BLA_p3_ratio: Tox21 HCT-116 p53 Agonism Beta-lactamase Assay, Ratio, Phase 3 (AID 2283596; active = hit-call score of the fitted dose curve at least 0.9, where 1 is the maximum)
Method in brief: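 HCT116 p53-bla cells (4000/well) given compound in DMSO (217-fold dilution) after 5 h, incubated 16 h at 37C. CCF4-AM substrate 2 h at room temperature; 460/530 nm emission ratio, gain fitted against DMSO.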

[4] = TOX21_p53_BLA_p4_viability: Viability Assessment in the Tox21 HCT-116 p53 Agonism Beta-lactamase Assay, Phase 4 (AID 2283597; active = hit-call score of the fitted dose curve at least 0.9, where 1 is the maximum;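 note: hits lower the luminescence signal meaning cytotoxicity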)
Method in brief: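 Cells plated, 5 h pre-incubation; DMSO compounds pinned (217-fold dilution); 16 h, 37C/5% CO2; CCF4-AM 2 h RT; CellTiter-Glo 30 min RT; luminescence read.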

[5] = target: Cellular tumor antigen p53 (Homo sapiens) (UniProt P04637); experiment: TOX21_p53_BLA_p5_ratio: Tox21 HCT-116 p53 Agonism Beta-lactamase Assay, Ratio, Phase 5 (AID 2283599; active = hit-call score of the fitted dose curve at least 0.9, where 1 is the maximum)
Method in brief: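 Beta-lactamase reporter ratio (blue 460 nm over green 530 nm, 405 nm excitation) after 2 h CCF4-AM loading, in HCT-116 cells exposed 16 h at 37 C to compounds pinned at 217-fold dilution. Increases relative to DMSO baseline scored.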

[6] = TOX21_p53_BLA_p5_viability: Viability Assessment in the Tox21 HCT-116 p53 Agonism Beta-lactamase Assay, Phase 5 (AID 2283600; active = hit-call score of the fitted dose curve at least 0.9, where 1 is the maximum)
Method in brief: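 4000 cells/well; 5 h pre-incubation; DMSO compounds pin-transferred, 217-fold dilution; 16 h, 37C/5% CO2; CCF4-AM 2 h RT; CellTiter-Glo 30 min RT; luminescence.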

[7] = target: Cellular tumor antigen p53 (Homo sapiens) (UniProt P04637); experiment: TOX21_p53_BLA_p4_ratio: Tox21 HCT-116 p53 Agonism Beta-lactamase Assay, Ratio, Phase 4 (AID 2283601; active = hit-call score of the fitted dose curve at least 0.9, where 1 is the maximum)
Method in brief: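 Signal is the blue/green (460nm/530nm) ratio of cleaved versus uncleaved CCF4-AM substrate, read after 2 h substrate loading. Cells were HCT116 carrying the p53-responsive beta-lactamase reporter, dosed 16 h at 37C, 5% CO2; CellTiter-Glo measured in parallel.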

[8] = CCTE_Shafer_MEA_dev_firing_rate_mean: CCTE's Neural Network Formation Assay for Mean Firing Rate, Shafer Lab (AID 2284031)
Method in brief: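 Rat primary cortical neurons were seeded on multielectrode arrays and treated from plating through day 12, with redosing at each feed. Spontaneous spiking was recorded four times; mean firing rate AUC was fitted downward against DMSO.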

[9] = CCTE_Shafer_MEA_dev_per_burst_spike_percent: CCTE's Neural Network Formation Assay for Percent of Spikes in a Burst, Shafer Lab (AID 2284032);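 note: fitted as a decrease in burst spike percentage below DMSO baseline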
Method in brief: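 Rat primary cortical neurons on 16-electrode MEA wells, dosed from plating day 0 for 12 days with renewal on DIV 5 and 9; spikes-in-bursts percentage averaged over bursting electrodes, collapsed as AUC across days 5, 7, 9, 12; loss direction versus DMSO.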

[10] = CCTE_Shafer_MEA_dev_active_electrodes_number: CCTE's Neural Network Formation Assay for Number of Active Electrodes, Shafer Lab (AID 2284040; active = hit-call score of the fitted dose curve at least 0.9, where 1 is the maximum;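 note: potency for loss of active electrodes versus DMSO so lower counts are hits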)
Method in brief: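 Primary rat cortical neurons on 16-electrode MEA wells, exposed from day 0 through day 12 with compound renewed at DIV 5 and 9 feeds. Active electrodes (mean firing ≥5 spikes/min) counted at DIV 5, 7, 9, 12; trapezoidal AUC across days, loss-of-signal versus DMSO.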

[11] = CCTE_Shafer_MEA_dev_burst_rate: CCTE's Neural Network Formation Assay for Burst Rate, Shafer Lab (AID 2284042)
Method in brief: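 Exposure ran continuously over 12 days of network development in rat cortical cultures, with compound refreshed during full media changes on DIV 5 and 9. Single-electrode bursts per recording time, well-mean over active electrodes, trapezoidal AUC across days 5–12, fitted downward relative to DMSO.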

[12] = CCTE_Shafer_MEA_dev_bursting_electrodes_number: CCTE's Neural Network Formation Assay for Number of Bursting Electrodes, Shafer Lab (AID 2284043; active = hit-call score of the fitted dose curve at least 0.9, where 1 is the maximum;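 note: potency is for loss of bursting electrodes relative to DMSO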)
Method in brief: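 Read-out is the per-well number of electrodes bursting at least once every 2 minutes, recorded on days 5, 7, 9 and 12 and collapsed by trapezoidal area under the curve. Cultures were primary rat cortical neurons on MEA plates, treated continuously from plating.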

[13] = CCTE_Shafer_MEA_dev_per_burst_interspike_interval: CCTE's Neural Network Formation Assay for Burst Interspike Interval, Shafer Lab (AID 2284044);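 note: mean spike spacing inside bursts as AUC over recordings on days 5 7 9 12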
Method in brief: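 Neurons from rat cortex plated onto PEI-coated MEA wells with laminin […] at 1.5 x 10^5 cells/well, then treated from day 0. Media and compound fully replaced on DIV 5 and 9. Extracellular spontaneous firing recorded four times; interspike interval per burst summarised as AUC.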

[14] = CCTE_Shafer_MEA_dev_burst_duration_mean: CCTE's Neural Network Formation Assay for Mean Burst Duration, Shafer Lab (AID 2284045)
Method in brief: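 Read-out: average first-to-last-spike interval within single-electrode bursts, averaged over bursting electrodes per well, then summarised as area under the curve across days 5, 7, 9 and 12. Developing rat cortical networks were exposed from day 0.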

[15] = CCTE_Shafer_MEA_dev_interburst_interval_mean: CCTE's Neural Network Formation Assay for Mean Interburst Interval, Shafer Lab (AID 2284046);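 note: well-mean interburst interval of bursting electrodes as AUC over four recording days; curve fitted for decrease in interburst interval relative to DMSO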
Method in brief: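 Primary rat cortical neurons on PEI-coated 48-well MEA plates (laminin added with cells at plating) (16 electrodes/well), exposed from plating day 0 with renewal at DIV 5 and 9. Mean inter-burst interval averaged over bursting electrodes, AUC across days 5, 7, 9, 12; DMSO baseline.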

[16] = CCTE_Shafer_MEA_dev_inter_network_spike_interval_mean: CCTE's Neural Network Formation Assay for Mean Inter-network Spike Interval, Shafer Lab (AID 2284047)
Method in brief: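 Mean time between consecutive network-spike peaks, recorded extracellularly (adaptive spike detection) on DIV 5, 7, 9 and 12, summarized as trapezoidal AUC. Rat cortical cultures on MEAs dosed continuously days 0–12, re-dosed at feeds; loss-of-signal fit relative to DMSO.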

[17] = CCTE_Shafer_MEA_dev_network_spike_number: CCTE's Neural Network Formation Assay for Number of Network Spikes, Shafer Lab (AID 2284048);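 note: synchronized bursts across electrodes counted on days 5 7 9 12 and integrated as AUC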
Method in brief: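 Developing networks of primary rat cortical neurons are treated over 12 days starting at plating, with media and compound fully replaced on DIV 5 and 9. Network spike counts from four recording days are integrated as trapezoidal AUC.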

[18] = CCTE_Shafer_MEA_dev_network_spike_peak: CCTE's Neural Network Formation Assay for Mean Number of Electrodes in Network Spike, Shafer Lab (AID 2284049);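 note: fitted for loss of signal meaning fewer electrodes in network spikes than DMSO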
Method in brief: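 Rat cortical primary culture, 1.5 x 10^5 cells/well, 48-well MEA (16 electrodes/well). Dosing day 0 through DIV 12, full media/compound exchange DIV 5, 9. AxIS adaptive spike detection; AUC over days 5/7/9/12; loss-of-signal vs DMSO.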

[19] = CCTE_Shafer_MEA_dev_spike_duration_mean: CCTE's Neural Network Formation Assay for Mean Spike Duration, Shafer Lab (AID 2284051);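 note: mean network spike duration pooled as area under curve over DIV 5 to 12 recordings; potency for a decrease in mean network spike duration versus DMSO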
Method in brief: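 Spontaneous activity was recorded on days 5, 7, 9 and 12 from rat cortical cultures grown on microelectrode arrays and dosed continuously from day 0, with media and compound renewed after the DIV 5 and 9 recordings. Network-spike duration was collapsed by area under the curve.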

[20] = CCTE_Shafer_MEA_dev_network_spike_duration_std: CCTE's Neural Network Formation Assay for Standard Deviation of Network Spike Duration, Shafer Lab (AID 2284052);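 note: hits are decreases in network spike duration SD versus DMSO vehicle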
Method in brief: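 Network spike duration variability was collapsed across recordings on days 5, 7, 9 and 12 by trapezoidal area-under-curve and fitted downward against DMSO. Cultures were rat cortical neurons on PEI-coated MEA plates, dosed continuously from plating, refed with compound DIV 5/9.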

[21] = CCTE_Shafer_MEA_dev_per_network_spike_spike_number_mean: CCTE's Neural Network Formation Assay for Mean Number of Spikes in a Network Spike, Shafer Lab (AID 2284053);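 note: fitted as decrease in spikes per network spike relative to DMSO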
Method in brief: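 Mean spike count within each network spike, taken in a 0.05 s window at its peak, was recorded on days 5, 7, 9 and 12 and integrated as trapezoidal area under the curve. Rat cortical cultures on MEA plates received continuous compound from day 0, refreshed at medium changes on DIV 5 and 9.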

[22] = CCTE_Shafer_MEA_dev_per_network_spike_spike_percent: CCTE's Neural Network Formation Assay for Percent of Spikes in a Network Spike, Shafer Lab (AID 2284054)
Method in brief: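 Rat primary cortical cultures, 1.5 x 10^5 cells/well on MEA. Continuous compound exposure d0–12, medium/compound renewed DIV 5, 9. Network-spike spike % (0.05 s peak window), AUC over 4 recordings, DMSO baseline.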

[23] = UKN5_HCS_SBAD2_cell_viability: Viability Assessment in the University of Konstanz (UKN) Leist Lab Neurite Outgrowth Assay in human iPSC-derived immature Dorsal Root Ganglia Neurons (UKN5) (AID 2284056)
Method in brief: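 iPSC-derived immature peripheral neurons (SBAD2) seeded on Matrigel with CHIR99021, SU5402 and DAPT, dosed 1 h later for 24 h. Viability from Hoechst H-33342 and calcein-AM live staining, high-content imaging; bidirectional fit versus DMSO.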

Measured: AC50

Sequence of Cellular tumor antigen p53 (Homo sapiens) (P04637 whole entry, looked up): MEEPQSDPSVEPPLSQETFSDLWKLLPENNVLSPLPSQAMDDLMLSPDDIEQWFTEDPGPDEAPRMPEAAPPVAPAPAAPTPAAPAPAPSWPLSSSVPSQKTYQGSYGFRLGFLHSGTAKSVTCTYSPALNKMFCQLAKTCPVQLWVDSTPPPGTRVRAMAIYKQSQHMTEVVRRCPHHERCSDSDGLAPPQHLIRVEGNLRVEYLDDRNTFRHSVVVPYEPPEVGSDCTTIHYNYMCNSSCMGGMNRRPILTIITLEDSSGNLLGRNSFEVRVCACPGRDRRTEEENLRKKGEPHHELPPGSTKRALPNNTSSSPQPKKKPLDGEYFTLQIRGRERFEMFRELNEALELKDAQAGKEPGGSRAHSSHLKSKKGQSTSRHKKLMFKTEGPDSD

Brc1ccc(Oc2cc(Br)c(Br)cc2Br)c(Br)c1
inactive: [1] | [2] | [3] | [4] | [5] | [6] | [7] | [8] | [11] | [13] | [14] | [15] | [16] | [17] | [20] | [23]
active: [9] 13.2 µM | [10] 14.1 µM | [12] 13.6 µM | [18] 10 µM | [19] 10 µM | [21] 10 µM | [22] 13.5 µM
